Tests used:
Test in all cases: DAPPL (digital affinity profiling via proximity ligation, sequencing); 10 mM Tris-HCl pH 7.5, 50 mM NaCl, 1 mM DTT, 4% glycerol, room temperature, 30 min; GST-TFs on glutathione beads, 16-mer random dsDNA library, 0.1% formaldehyde crosslink after washing; high values mean tight binding
FLI1 = biological target: T1, FLI1 (Homo sapiens, UniProt Q01543 1-452); conditions: protein: recombinant; tags: N-terminal GST; dsDNA, one strand shown
T1 sequence: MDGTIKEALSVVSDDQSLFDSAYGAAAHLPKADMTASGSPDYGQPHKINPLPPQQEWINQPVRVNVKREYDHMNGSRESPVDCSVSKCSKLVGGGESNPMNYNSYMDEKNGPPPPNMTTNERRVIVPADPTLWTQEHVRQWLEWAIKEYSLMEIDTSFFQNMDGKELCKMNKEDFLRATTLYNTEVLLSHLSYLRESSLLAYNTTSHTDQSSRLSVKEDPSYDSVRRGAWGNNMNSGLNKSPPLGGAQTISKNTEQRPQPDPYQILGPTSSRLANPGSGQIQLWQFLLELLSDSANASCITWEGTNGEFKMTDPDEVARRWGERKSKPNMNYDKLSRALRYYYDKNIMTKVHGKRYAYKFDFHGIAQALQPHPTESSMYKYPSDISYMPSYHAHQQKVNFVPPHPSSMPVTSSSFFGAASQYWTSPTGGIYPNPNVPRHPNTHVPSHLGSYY
Method in brief: (§1)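 Binding signal is each hexamer's read frequency for a factor divided by its frequency in the tag-only sample. The factors were GST-fused human transcription factors from yeast, captured on glutathione beads, DNA-barcoded and pooled with that sample. Pools were incubated with 200 nmole of a random double-stranded 16-mer DNA library in Tris/NaCl/DTT/glycerol buffer at room temperature for 30 min, then washed, crosslinked with 0.1% formaldehyde, proximity-ligated with BsaI/T4 ligase (1 h, 37 °C), PCR-amplified and sequenced on an Illumina NextSeq500.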

ELK1 = biological target: T2, ELK1 (Homo sapiens, UniProt P19419 1-428); conditions: protein: recombinant; tags: N-terminal GST; dsDNA, one strand shown
T2 sequence: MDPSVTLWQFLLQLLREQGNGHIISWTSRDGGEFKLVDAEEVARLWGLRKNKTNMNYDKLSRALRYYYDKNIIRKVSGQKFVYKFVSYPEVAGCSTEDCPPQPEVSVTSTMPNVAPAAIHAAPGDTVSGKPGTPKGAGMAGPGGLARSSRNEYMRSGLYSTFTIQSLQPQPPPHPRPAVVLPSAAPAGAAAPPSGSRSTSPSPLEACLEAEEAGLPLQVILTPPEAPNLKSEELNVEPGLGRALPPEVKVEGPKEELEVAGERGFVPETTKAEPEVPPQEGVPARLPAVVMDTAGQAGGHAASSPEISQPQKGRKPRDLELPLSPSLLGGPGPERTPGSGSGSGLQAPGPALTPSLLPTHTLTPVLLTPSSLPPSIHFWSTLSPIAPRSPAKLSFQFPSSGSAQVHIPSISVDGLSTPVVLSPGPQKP
Method in brief: as §1

GABPA = biological target: T3, GABPA (Homo sapiens, UniProt Q06546 1-454); conditions: protein: recombinant; tags: N-terminal GST; dsDNA, one strand shown
T3 sequence: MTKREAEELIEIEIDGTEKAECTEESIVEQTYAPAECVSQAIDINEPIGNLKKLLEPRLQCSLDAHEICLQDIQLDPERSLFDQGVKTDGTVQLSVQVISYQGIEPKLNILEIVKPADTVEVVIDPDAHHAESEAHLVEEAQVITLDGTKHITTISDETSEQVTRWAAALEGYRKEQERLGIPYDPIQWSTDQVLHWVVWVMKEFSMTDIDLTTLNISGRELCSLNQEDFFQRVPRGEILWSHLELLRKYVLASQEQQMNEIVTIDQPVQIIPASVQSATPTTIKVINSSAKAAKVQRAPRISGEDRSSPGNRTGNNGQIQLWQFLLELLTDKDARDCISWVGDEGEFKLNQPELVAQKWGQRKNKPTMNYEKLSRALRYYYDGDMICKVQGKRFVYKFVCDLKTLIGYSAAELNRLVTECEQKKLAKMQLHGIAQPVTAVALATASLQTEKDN
Method in brief: as §1

ERG = biological target: T4, ERG (Homo sapiens, UniProt P11308 1-479); conditions: protein: recombinant; tags: N-terminal GST; dsDNA, one strand shown
T4 sequence: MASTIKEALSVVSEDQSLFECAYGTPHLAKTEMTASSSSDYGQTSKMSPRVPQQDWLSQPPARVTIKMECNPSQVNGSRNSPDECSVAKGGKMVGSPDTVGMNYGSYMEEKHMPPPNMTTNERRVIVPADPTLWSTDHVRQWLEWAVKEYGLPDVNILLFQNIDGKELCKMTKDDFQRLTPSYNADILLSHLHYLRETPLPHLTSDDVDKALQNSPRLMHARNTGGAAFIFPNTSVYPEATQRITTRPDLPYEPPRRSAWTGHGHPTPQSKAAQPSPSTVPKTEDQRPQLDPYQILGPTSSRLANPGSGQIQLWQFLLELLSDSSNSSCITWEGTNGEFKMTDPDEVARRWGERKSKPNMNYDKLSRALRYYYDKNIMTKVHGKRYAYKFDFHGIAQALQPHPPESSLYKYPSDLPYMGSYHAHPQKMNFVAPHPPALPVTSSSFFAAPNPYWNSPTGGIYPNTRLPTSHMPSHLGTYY
Method in brief: as §1

ELF1 = ELF1 (Homo sapiens, UniProt P32519 1-619); conditions: protein: recombinant; tags: N-terminal GST; dsDNA, one strand shown
Sequence of ELF1 (P32519 whole entry): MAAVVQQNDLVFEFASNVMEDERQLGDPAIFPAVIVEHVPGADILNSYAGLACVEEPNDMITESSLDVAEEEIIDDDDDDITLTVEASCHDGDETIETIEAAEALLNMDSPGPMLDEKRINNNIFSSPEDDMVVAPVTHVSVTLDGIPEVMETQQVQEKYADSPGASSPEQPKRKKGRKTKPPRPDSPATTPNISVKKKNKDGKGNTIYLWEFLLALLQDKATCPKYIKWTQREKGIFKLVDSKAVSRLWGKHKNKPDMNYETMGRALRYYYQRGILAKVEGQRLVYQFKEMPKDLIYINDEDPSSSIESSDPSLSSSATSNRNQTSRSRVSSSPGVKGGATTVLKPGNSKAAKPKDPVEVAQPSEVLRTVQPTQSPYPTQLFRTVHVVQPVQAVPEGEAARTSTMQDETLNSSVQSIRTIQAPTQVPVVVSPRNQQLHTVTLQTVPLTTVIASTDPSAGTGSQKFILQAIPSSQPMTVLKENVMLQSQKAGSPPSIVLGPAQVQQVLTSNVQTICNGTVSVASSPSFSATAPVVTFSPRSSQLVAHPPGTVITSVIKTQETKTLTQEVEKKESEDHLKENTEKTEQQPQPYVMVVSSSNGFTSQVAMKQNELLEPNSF
Method in brief: as §1

EHF = biological target: T5, EHF (Homo sapiens, UniProt Q9NZC4 1-300); conditions: protein: recombinant; tags: N-terminal GST; dsDNA, one strand shown
T5 sequence: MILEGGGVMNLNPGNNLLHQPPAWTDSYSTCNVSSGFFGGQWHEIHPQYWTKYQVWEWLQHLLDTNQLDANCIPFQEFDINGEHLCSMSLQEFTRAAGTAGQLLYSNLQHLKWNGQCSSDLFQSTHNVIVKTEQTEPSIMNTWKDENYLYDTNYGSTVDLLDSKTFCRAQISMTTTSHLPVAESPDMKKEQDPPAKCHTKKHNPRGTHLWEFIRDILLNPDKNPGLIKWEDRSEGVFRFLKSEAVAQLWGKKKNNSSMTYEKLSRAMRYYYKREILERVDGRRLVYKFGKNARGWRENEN
Method in brief: as §1

SPI1 = SPI1 (Homo sapiens, UniProt P17947 1-270); conditions: protein: recombinant; tags: N-terminal GST; dsDNA, one strand shown
Method in brief: as §1

SPIB = SPIB (Homo sapiens, UniProt Q01892 1-262); conditions: protein: recombinant; tags: N-terminal GST; dsDNA, one strand shown
Sequence of SPIB (Q01892 whole entry): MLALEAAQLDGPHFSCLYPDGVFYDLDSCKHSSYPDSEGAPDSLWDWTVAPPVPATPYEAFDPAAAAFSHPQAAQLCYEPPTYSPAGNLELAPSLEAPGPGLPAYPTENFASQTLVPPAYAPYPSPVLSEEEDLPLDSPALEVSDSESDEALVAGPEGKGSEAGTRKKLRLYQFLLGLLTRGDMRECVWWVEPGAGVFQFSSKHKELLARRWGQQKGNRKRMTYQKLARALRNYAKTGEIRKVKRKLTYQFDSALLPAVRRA
Method in brief: as §1

ELK3 = biological target: T6, ELK3 (Homo sapiens, UniProt P41970 1-407); conditions: protein: recombinant; tags: N-terminal GST; dsDNA, one strand shown
T6 sequence: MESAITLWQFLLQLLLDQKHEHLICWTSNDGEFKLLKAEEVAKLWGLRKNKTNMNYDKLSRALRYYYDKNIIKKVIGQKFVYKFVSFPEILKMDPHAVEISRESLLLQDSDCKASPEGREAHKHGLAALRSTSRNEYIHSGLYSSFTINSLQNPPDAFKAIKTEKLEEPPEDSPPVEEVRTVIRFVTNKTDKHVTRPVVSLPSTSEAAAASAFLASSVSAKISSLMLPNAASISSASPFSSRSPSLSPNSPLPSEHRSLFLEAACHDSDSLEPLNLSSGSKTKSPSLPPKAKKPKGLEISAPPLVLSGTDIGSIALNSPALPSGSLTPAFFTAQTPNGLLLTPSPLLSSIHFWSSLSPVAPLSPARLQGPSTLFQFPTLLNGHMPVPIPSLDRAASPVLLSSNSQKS
Method in brief: as §1

FEV = biological target: T7, FEV (Homo sapiens, UniProt Q99581 1-238); conditions: protein: recombinant; tags: N-terminal GST; dsDNA, one strand shown
T7 sequence: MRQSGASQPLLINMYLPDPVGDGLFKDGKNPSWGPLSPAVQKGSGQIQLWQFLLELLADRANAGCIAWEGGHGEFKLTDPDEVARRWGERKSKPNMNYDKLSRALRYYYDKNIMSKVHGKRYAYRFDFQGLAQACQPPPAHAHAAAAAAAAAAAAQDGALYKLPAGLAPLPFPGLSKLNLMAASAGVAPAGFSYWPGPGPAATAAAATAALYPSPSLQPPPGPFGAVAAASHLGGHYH
Method in brief: as §1

ETV5 = ETV5 (Homo sapiens, UniProt P41161 1-510); conditions: protein: recombinant; tags: N-terminal GST; dsDNA, one strand shown
Sequence of ETV5 (P41161 whole entry): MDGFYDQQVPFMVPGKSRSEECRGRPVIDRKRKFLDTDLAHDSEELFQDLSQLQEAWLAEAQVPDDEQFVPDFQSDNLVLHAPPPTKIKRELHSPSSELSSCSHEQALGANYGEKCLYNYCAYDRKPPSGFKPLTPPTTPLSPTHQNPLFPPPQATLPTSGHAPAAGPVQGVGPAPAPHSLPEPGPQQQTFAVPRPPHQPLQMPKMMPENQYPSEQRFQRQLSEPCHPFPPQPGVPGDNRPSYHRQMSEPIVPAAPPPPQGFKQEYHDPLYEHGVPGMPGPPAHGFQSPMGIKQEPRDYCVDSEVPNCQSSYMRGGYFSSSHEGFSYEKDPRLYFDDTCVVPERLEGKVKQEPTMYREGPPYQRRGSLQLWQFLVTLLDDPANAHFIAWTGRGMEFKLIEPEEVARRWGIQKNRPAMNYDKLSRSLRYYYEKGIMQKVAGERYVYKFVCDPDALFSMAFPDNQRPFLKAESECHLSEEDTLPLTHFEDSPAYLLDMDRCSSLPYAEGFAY
Method in brief: as §1

HSF1 = HSF1 (Homo sapiens, UniProt Q00613 1-529); conditions: protein: recombinant; tags: N-terminal GST; chain copies: 3; dsDNA, one strand shown
Sequence of HSF1 (Q00613 whole entry): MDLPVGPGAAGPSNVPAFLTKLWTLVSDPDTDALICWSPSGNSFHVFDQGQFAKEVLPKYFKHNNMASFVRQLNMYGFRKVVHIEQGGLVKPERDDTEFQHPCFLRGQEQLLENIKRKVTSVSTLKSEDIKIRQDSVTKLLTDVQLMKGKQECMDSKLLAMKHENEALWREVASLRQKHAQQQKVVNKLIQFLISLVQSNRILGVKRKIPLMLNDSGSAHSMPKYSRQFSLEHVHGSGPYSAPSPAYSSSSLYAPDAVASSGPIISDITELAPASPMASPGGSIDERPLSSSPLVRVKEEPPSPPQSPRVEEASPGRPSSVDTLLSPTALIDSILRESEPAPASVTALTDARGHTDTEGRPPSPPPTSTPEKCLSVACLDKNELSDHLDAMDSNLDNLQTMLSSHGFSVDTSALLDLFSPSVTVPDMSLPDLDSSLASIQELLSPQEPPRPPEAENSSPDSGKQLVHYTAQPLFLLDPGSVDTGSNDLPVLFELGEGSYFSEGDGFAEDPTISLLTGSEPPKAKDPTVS
Method in brief: as §1

SPIC = biological target: T8, SPIC (Homo sapiens, UniProt Q8N5J4 1-248); conditions: protein: recombinant; tags: N-terminal GST; dsDNA, one strand shown
T8 sequence: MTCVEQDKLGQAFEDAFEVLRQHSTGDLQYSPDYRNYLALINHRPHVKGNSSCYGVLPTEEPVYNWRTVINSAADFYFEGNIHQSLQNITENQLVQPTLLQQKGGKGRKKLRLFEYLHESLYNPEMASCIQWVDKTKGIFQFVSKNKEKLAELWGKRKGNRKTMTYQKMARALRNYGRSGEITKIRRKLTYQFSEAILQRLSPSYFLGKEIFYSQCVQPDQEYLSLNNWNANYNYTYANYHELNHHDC
Method in brief: as §1

ELF4 = ELF4 (Homo sapiens, UniProt Q99607 1-663); conditions: protein: recombinant; tags: N-terminal GST; dsDNA, one strand shown
Sequence of ELF4 (Q99607 whole entry): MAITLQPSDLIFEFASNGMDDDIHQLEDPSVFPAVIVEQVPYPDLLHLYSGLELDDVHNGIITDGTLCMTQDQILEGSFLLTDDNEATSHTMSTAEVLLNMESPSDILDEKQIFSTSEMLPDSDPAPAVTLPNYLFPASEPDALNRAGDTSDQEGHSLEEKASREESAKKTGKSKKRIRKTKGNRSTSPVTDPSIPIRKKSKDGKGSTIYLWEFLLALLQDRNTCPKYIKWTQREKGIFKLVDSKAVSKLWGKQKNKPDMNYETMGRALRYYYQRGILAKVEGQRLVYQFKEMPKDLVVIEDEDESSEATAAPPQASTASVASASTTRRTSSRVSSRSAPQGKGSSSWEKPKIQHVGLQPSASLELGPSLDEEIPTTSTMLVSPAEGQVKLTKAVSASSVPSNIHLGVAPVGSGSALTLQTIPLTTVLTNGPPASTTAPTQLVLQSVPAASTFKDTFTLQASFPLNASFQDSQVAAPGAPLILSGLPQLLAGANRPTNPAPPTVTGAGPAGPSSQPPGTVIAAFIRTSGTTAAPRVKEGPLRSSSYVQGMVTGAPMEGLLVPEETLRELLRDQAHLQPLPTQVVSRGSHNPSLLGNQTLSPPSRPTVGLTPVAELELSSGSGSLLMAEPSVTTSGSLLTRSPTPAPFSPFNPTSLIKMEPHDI
Method in brief: as §1

ELK4 = biological target: T9, ELK4 (Homo sapiens, UniProt P28324-2 1-405); conditions: protein: recombinant; tags: N-terminal GST; dsDNA, one strand shown
T9 sequence: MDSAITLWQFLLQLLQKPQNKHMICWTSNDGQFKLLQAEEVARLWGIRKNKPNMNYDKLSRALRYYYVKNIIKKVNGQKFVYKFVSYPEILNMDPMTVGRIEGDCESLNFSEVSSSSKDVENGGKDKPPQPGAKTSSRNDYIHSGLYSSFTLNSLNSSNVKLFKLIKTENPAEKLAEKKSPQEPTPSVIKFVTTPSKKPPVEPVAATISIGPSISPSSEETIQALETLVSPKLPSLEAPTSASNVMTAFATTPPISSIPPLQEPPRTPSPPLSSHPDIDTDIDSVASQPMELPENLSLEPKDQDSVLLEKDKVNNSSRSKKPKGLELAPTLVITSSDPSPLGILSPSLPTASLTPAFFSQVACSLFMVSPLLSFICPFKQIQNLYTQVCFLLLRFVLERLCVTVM
Method in brief: as §1

ETV2 = biological target: T10, ETV2 (Homo sapiens, UniProt O00321 1-342); conditions: protein: recombinant; tags: N-terminal GST; dsDNA, one strand shown
T10 sequence: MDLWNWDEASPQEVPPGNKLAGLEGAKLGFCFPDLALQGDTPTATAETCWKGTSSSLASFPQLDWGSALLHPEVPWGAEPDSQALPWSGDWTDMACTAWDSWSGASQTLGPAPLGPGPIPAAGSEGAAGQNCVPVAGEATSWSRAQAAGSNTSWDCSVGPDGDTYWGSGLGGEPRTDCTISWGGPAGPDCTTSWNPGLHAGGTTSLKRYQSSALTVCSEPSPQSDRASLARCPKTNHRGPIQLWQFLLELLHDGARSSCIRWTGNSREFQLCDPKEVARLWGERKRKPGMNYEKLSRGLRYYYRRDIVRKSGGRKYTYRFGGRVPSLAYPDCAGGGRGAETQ
Method in brief: as §1

ELF3 = biological target: T11, ELF3 (Homo sapiens, UniProt P78545 1-371); conditions: protein: recombinant; tags: N-terminal GST; dsDNA, one strand shown
T11 sequence: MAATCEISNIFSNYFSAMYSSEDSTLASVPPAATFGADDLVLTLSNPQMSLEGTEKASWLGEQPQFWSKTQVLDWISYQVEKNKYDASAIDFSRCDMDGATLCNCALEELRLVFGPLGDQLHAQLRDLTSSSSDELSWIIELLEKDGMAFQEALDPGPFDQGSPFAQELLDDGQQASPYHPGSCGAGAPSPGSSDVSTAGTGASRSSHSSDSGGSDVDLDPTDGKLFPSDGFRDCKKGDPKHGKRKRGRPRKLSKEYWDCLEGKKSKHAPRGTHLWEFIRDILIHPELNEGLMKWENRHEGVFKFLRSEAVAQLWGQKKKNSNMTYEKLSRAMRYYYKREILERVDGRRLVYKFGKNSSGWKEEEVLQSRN
Method in brief: as §1

CRX = CRX (Homo sapiens, UniProt O43186 1-299); conditions: protein: recombinant; tags: N-terminal GST; dsDNA, one strand shown
Sequence of CRX (O43186 whole entry): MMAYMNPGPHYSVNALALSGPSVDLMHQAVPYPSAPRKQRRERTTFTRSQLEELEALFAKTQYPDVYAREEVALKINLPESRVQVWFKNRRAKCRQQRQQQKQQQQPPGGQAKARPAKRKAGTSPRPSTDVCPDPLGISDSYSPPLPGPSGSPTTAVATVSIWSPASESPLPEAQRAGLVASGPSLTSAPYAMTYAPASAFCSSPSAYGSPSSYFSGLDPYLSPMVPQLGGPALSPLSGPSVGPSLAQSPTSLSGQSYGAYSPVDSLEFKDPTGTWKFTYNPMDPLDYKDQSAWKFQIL
Method in brief: as §1

ETV1 = ETV1 (Homo sapiens, UniProt P50549 1-477); conditions: protein: recombinant; tags: N-terminal GST; dsDNA, one strand shown
Sequence of ETV1 (P50549 whole entry): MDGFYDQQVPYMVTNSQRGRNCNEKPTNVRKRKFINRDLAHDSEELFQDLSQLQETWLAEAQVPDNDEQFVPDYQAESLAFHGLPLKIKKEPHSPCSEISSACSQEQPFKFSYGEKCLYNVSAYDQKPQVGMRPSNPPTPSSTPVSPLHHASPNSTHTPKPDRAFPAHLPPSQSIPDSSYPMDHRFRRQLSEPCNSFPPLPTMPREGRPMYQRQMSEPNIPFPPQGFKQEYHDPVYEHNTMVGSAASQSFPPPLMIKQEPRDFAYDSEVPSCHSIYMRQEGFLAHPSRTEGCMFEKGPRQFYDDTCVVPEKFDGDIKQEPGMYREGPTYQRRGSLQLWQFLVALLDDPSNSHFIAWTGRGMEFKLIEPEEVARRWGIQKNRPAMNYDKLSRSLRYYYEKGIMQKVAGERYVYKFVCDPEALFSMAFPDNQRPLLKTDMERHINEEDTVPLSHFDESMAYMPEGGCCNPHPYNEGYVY
Method in brief: as §1

With TTTGTC the binding signal (FLI1) was 1.35 fold enrichment (6-mer frequency, TF over GST control), the binding signal (ELK1) was 1.21 fold enrichment (6-mer frequency, TF over GST control) and the binding signal (GABPA) was 1.19 fold enrichment (6-mer frequency, TF over GST control). The binding signal (ERG) was 1.19 fold enrichment (6-mer frequency, TF over GST control), the binding signal (ELF1) was 1.26 fold enrichment (6-mer frequency, TF over GST control) and the binding signal (EHF) was 1.24 fold enrichment (6-mer frequency, TF over GST control). The binding signal (SPI1) was 1.23 fold enrichment (6-mer frequency, TF over GST control), the binding signal (SPIB) was 1.16 fold enrichment (6-mer frequency, TF over GST control) and the binding signal (ELK3) was 1.18 fold enrichment (6-mer frequency, TF over GST control). For the same sequence, the binding signal (FEV) was 1.19 fold enrichment (6-mer frequency, TF over GST control), the binding signal (ETV5) was 1.15 fold enrichment (6-mer frequency, TF over GST control) and the binding signal (HSF1) was 1.11 fold enrichment (6-mer frequency, TF over GST control). The binding signal (SPIC) was 1.16 fold enrichment (6-mer frequency, TF over GST control), the binding signal (ELF4) was 1.18 fold enrichment (6-mer frequency, TF over GST control) and the binding signal (ELK4) was 1.23 fold enrichment (6-mer frequency, TF over GST control). For the same sequence, the binding signal (ETV2) was 1.16 fold enrichment (6-mer frequency, TF over GST control), the binding signal (ELF3) was 1.27 fold enrichment (6-mer frequency, TF over GST control) and the binding signal (CRX) was 1.29 fold enrichment (6-mer frequency, TF over GST control). The binding signal (ETV1) was 1.14 fold enrichment (6-mer frequency, TF over GST control).

Source: publication PMC7862700, “An all-to-all approach to the identification of sequence-specific readers for epigenetic DNA modifications on cytosine”
